Results on three compounds are retold here after ChEMBL document CHEMBL1961873, “Compounds: GSK PKIS; Assays: Nanosyn kinase panel” (2012).

The target in assay [1] is 5'-AMP-activated protein kinase catalytic subunit alpha-2 (Homo sapiens) (UniProt P54646). To be noted: at 1 µM.
In assay [2] the target is T1, NUAK family SNF1-like kinase 1 (Homo sapiens) (UniProt O60285).
T1 sequence (whole entry): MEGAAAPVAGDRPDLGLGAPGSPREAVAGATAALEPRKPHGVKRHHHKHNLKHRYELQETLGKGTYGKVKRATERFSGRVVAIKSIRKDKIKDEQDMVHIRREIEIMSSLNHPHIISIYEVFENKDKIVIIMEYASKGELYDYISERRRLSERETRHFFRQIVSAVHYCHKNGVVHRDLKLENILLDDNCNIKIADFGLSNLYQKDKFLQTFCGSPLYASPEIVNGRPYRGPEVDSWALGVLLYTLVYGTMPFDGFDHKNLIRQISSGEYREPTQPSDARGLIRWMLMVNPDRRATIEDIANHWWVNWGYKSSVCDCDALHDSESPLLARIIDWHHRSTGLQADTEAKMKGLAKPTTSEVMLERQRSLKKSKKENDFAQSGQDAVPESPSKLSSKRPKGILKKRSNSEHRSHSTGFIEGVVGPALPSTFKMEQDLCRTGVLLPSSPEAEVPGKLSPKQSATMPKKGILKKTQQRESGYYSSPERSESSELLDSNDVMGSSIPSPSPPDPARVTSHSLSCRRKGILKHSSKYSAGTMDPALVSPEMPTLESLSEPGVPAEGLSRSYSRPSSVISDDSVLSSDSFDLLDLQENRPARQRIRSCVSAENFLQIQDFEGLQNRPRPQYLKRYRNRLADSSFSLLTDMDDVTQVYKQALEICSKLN
As to conditions: at 0.1 µM.

Assay [3] deals with T1, NUAK family SNF1-like kinase 1 (Homo sapiens). To be noted: at 1 µM.
The target in assay [4] is T2, Serine/threonine-protein kinase BRSK1 (Homo sapiens) (UniProt Q8TDC3).
T2 sequence (whole entry): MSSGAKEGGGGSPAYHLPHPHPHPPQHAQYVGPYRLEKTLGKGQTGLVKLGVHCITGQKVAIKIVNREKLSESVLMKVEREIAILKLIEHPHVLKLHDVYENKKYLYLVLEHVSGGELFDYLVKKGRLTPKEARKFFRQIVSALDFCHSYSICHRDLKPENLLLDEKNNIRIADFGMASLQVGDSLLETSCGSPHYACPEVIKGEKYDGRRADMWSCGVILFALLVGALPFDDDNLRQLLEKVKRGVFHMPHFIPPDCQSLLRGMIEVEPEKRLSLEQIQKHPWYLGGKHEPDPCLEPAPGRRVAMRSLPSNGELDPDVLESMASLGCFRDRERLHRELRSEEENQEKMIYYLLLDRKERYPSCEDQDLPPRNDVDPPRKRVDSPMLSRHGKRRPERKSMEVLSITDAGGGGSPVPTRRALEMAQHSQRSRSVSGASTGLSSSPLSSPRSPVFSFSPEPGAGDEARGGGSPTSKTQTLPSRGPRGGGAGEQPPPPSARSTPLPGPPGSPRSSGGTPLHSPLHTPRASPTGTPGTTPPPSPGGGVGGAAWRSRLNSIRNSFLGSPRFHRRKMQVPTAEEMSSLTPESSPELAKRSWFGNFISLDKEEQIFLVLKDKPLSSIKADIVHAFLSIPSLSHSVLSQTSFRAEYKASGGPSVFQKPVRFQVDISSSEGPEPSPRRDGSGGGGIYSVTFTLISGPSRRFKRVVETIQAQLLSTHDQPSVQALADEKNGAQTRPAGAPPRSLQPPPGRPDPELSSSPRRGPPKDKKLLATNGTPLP
As to conditions: at 0.1 µM.

Assay [5] addresses T2, Serine/threonine-protein kinase BRSK1 (Homo sapiens). As to conditions: at 1 µM.
Assay [6] has as its target T3, Serine/threonine-protein kinase BRSK2 (Homo sapiens) (UniProt Q8IWQ3).
T3 sequence (whole entry): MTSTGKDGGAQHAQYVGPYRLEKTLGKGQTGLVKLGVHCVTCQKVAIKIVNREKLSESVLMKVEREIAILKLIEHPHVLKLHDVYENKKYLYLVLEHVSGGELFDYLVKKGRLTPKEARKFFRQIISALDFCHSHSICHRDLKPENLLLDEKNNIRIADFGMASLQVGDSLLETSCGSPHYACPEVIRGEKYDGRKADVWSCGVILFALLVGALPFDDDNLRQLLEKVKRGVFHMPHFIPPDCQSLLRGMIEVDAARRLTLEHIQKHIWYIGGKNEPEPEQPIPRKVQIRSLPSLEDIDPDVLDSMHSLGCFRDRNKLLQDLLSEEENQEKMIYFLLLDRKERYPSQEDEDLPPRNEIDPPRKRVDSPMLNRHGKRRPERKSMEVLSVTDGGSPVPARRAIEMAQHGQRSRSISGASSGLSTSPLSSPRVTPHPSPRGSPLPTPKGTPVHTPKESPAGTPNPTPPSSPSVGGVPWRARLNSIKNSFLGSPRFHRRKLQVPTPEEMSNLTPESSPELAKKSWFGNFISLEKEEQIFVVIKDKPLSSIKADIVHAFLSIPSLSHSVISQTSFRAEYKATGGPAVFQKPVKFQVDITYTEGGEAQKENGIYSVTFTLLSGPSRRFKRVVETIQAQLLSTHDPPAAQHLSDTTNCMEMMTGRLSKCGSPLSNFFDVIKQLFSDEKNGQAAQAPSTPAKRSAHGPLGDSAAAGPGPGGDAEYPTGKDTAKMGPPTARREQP
As to conditions: at 0.1 µM.

Assay [7] addresses T3, Serine/threonine-protein kinase BRSK2 (Homo sapiens). To be noted: at 1 µM.
Assay [8] concerns the target Calcium/calmodulin-dependent protein kinase type 1D (Homo sapiens) (UniProt Q8IU85). To be noted: at 0.1 µM.
For assay [9] the target is unchanged. As to conditions: at 1 µM.
The target in assay [10] is Calcium/calmodulin-dependent protein kinase type II subunit alpha (Homo sapiens) (UniProt Q9UQM7). To be noted: at 0.1 µM.
Assay [11] shares this target. To be noted: at 1 µM.
The target of assay [12] is Calcium/calmodulin-dependent protein kinase type II subunit delta (Homo sapiens) (UniProt Q13557). To be noted: at 0.1 µM.
Assay [13] shares this target. As to conditions: at 1 µM.
In assay [14] the target is T4, Calcium/calmodulin-dependent protein kinase type IV (Homo sapiens) (UniProt Q16566).
T4 sequence (whole entry): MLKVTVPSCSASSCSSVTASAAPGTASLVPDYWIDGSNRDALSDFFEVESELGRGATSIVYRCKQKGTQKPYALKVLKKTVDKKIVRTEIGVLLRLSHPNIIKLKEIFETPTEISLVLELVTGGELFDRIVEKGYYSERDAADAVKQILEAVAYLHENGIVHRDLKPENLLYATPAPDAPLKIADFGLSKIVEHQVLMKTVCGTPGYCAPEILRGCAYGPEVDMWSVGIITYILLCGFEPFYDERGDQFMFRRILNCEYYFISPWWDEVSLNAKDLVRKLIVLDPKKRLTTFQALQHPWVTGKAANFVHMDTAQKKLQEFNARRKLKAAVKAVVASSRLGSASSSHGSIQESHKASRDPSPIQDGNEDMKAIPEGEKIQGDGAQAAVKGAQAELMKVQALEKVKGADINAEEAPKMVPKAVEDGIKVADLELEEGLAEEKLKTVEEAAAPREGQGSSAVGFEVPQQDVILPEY
To be noted: at 0.1 µM.

For assay [15], the target named is T4, Calcium/calmodulin-dependent protein kinase type IV (Homo sapiens). As to conditions: at 1 µM.
In assay [16] the target is T5, Serine/threonine-protein kinase Chk1 (Homo sapiens) (UniProt O14757).
T5 sequence (whole entry): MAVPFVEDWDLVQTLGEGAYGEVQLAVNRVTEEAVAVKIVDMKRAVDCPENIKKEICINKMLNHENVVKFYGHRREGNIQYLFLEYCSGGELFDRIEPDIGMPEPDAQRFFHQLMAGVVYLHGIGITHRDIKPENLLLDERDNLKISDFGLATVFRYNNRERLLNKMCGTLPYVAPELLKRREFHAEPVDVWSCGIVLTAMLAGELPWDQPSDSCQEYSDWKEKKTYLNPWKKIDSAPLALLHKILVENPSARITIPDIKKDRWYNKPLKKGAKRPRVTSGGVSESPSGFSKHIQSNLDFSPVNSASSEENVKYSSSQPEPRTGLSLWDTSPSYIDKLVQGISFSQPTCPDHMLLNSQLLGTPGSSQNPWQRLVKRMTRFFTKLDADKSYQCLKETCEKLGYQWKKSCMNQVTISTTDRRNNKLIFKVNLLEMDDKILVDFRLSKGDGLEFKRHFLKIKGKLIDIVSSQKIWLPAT
As to conditions: at 0.1 µM.

For assay [17], the target named is T5, Serine/threonine-protein kinase Chk1 (Homo sapiens). To be noted: at 1 µM.
In assay [18] the target is Serine/threonine-protein kinase Chk2 (Homo sapiens) (UniProt O96017). As to conditions: at 0.1 µM.
Assay [19] shares this target. As to conditions: at 1 µM.
The target in assay [20] is Death-associated protein kinase 1 (Homo sapiens) (UniProt P53355). To be noted: at 0.1 µM.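 Also: reported figure is the mean inhibition of DAPK1.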
Sequence of Death-associated protein kinase 1 (Homo sapiens) (P53355 whole entry, looked up): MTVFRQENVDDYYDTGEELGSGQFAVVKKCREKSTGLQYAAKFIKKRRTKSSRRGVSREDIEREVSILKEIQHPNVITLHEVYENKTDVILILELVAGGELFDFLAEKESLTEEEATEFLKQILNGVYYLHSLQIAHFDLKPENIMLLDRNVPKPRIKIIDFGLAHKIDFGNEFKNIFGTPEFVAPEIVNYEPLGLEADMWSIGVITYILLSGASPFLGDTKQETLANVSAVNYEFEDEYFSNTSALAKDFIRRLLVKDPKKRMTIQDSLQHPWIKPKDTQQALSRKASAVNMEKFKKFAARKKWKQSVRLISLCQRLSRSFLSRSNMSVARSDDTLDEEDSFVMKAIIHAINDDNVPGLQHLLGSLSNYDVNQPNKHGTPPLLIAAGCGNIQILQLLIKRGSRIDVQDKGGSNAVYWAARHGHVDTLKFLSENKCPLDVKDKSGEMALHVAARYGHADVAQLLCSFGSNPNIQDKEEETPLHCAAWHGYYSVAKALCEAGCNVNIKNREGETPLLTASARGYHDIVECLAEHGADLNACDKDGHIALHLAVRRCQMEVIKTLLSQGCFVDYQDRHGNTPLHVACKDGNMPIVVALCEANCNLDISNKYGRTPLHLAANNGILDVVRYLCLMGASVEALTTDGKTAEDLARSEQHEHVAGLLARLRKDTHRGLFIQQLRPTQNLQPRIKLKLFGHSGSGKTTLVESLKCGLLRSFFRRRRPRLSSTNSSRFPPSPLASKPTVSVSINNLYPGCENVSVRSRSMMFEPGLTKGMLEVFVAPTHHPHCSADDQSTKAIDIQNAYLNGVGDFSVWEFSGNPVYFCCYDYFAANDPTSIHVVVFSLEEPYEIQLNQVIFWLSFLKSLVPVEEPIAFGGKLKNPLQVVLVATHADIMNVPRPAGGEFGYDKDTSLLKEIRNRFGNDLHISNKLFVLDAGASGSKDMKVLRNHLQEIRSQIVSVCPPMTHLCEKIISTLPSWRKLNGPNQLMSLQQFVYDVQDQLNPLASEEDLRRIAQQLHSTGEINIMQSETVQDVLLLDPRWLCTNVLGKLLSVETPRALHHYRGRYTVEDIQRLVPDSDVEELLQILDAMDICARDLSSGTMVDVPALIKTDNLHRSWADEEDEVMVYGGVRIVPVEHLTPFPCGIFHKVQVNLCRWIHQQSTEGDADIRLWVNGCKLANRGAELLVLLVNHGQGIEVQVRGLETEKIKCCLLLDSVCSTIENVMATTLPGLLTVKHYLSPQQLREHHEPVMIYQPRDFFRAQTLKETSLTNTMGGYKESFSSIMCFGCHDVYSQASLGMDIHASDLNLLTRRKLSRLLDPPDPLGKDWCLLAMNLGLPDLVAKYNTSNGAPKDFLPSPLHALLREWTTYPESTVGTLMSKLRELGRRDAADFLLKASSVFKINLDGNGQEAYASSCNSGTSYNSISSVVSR

Sequence of Calcium/calmodulin-dependent protein kinase type 1D (Homo sapiens) (Q8IU85 whole entry, looked up): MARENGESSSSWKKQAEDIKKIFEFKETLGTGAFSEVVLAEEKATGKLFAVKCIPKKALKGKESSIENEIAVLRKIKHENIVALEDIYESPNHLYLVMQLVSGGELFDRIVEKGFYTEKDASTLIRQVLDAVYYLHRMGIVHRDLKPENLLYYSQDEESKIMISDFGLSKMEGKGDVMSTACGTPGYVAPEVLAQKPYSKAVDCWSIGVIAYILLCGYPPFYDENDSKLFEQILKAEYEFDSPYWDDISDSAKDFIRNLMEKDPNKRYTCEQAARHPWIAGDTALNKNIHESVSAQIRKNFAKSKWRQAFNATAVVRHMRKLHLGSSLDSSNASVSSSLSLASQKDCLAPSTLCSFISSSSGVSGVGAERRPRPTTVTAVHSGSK
Sequence of 5'-AMP-activated protein kinase catalytic subunit alpha-2 (Homo sapiens) (P54646 whole entry, looked up): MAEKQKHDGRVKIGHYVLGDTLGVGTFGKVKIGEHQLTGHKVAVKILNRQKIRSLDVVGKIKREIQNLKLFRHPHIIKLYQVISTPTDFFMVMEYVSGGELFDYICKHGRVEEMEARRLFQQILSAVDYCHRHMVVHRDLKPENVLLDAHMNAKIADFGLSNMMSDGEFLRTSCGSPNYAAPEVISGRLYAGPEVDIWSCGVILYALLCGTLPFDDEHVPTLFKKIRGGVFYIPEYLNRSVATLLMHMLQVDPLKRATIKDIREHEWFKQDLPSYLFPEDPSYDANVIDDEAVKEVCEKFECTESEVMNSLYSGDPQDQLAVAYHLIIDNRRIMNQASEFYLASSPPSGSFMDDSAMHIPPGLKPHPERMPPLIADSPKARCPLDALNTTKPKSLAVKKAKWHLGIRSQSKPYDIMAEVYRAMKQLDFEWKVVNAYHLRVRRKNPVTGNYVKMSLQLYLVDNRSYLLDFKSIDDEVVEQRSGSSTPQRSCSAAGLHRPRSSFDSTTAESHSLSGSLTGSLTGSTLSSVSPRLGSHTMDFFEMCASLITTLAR
Sequence of Serine/threonine-protein kinase Chk2 (Homo sapiens) (O96017 whole entry): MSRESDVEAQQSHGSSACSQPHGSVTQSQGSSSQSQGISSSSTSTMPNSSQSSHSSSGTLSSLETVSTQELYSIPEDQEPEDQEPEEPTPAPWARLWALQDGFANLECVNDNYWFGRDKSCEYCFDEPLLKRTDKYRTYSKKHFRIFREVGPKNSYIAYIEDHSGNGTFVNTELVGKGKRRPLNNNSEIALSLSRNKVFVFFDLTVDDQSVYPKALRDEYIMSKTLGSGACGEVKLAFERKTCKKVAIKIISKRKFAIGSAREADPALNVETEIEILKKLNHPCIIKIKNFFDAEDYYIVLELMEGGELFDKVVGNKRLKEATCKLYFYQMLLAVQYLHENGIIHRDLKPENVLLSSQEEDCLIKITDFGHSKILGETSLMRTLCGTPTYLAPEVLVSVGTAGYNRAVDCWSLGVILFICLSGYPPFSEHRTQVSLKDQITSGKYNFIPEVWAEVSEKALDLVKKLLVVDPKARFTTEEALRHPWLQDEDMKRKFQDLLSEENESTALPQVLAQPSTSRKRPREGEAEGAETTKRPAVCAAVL
Sequence of Calcium/calmodulin-dependent protein kinase type II subunit delta (Homo sapiens) (Q13557 whole entry): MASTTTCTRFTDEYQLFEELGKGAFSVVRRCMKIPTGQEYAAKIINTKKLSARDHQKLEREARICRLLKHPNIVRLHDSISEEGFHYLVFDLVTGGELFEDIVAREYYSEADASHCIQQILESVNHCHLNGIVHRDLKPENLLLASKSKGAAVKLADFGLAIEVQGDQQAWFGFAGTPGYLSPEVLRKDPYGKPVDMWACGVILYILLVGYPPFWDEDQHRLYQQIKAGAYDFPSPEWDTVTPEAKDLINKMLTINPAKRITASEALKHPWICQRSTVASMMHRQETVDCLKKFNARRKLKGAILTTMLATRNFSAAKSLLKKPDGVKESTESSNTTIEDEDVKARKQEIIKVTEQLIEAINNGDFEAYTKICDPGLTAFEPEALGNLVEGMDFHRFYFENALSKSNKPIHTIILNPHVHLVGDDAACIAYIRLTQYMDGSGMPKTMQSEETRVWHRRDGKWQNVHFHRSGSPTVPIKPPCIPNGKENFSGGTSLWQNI
Sequence of Calcium/calmodulin-dependent protein kinase type II subunit alpha (Homo sapiens) (Q9UQM7 whole entry): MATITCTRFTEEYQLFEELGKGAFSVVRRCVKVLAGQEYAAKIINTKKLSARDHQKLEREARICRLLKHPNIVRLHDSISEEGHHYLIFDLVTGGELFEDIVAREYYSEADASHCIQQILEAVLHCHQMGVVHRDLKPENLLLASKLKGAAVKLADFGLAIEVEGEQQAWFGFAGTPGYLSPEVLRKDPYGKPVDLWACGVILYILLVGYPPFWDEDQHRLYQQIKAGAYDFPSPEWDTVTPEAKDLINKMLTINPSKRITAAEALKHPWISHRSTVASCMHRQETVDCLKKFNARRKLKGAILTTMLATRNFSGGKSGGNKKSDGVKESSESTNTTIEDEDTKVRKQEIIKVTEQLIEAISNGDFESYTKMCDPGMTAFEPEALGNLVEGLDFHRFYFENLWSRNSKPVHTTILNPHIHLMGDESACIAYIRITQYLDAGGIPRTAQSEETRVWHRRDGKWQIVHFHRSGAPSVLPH

What is called inhibition is the relative decrease from the control value, in per cent. Take `CC(=O)NCc1cccc(C#Cc2cncnc2Nc2ccc(OCc3cccc(F)c3)c(Cl)c2)c1`: the inhibition in assay [1] is 3.37%; in assay [2], 3.47%; in assay [3], 1.8%; in assay [4], 1.85%; in assay [5], 3.55%; in assay [6], 1.29%. Also, the inhibition in assay [7] was 5.12%; in assay [8], 0.67%; in assay [9], 2.08%; in assay [10] it was 24.7%; in assay [11] it was -0.5%; in [12] it was 0.37%. For the same compound, the inhibition is 1.1% in assay [13]; 1.04% in [14]; 2.01% in [15]; -3.2% in assay [16]; -4.26% in assay [17]; -4.58% in assay [18]. Further, the inhibition was -3.41% in [19] and -6.93% in [20].
Consider `CC(=O)Nc1cccc(C#Cc2cncnc2Nc2ccc(OCc3cccc(F)c3)c(Cl)c2)c1`, for which the inhibition was found to be 2.19% in assay [1]; 1.95% in assay [2]; 7.23% in assay [3]; 2.55% in [4]; 1.82% in assay [5]; 1.34% in assay [6]. The inhibition in assay [7] stood at 0.36%; in assay [8], 2.97%; in assay [9] it was 3.77%; in assay [10], 4.42%; in assay [11], 4.52%; in assay [12] it was 4.28%. Besides, the inhibition in [13] was 3.37%; in assay [14], 1.57%; in assay [15], 3.24%; in assay [16], -1.89%; in assay [17], -3.6%; in assay [18] it was -2.67%. Besides, the inhibition in assay [19] is -1.77%; in assay [20], -6.34%.
Regarding `CNC(=O)c1cccc(C#Cc2cncnc2Nc2ccc(OCc3cccc(F)c3)c(Cl)c2)c1`, the inhibition in assay [1] was 1.89%; in [2], 0.54%; in [3] it was 8.68%; in [4] it was -0.7%; in assay [5] it was 2.56%; in assay [6] it was 1.59%. Further, the inhibition in assay [7] is 4.03%; in assay [8], -1.04%; in assay [9] it was -0.89%; in [10] it was 1.34%; in [11], 1.97%; in assay [12] it was 0.91%. The inhibition in [13] was 1.19%; in [14], -0.97%; in [15], -3.36%; in assay [16], -1.85%; in [17], -0.79%; in [18] it was 0.62%. Besides, the inhibition in assay [19] is 2.35%; in assay [20], -1.4%.
